Results from PubChem BioAssay (EPA / NIEHS).
Inconclusive results are not listed. Active and inactive are the calls of the source. How the source made its calls, unless noted: active means hit-call score of the fitted dose curve at least 0.9, where 1 is the maximum; inactive means score below 0.9.

How the values were obtained:
[1] = target: Bile acid receptor (Homo sapiens) (UniProt Q96RI1); experiment: OT_FXR_FXRSRC1_0480: Odyssey Thera (OT) 8-hour HEK293T Protein-Complementation Assay for Farnesoid X receptor/SRC-1 Co-activator (AID 2283383; active means hit-call score of the fitted dose curve at least 0.9, where 1 is the maximum)
Method in brief: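 Co-activator recruitment to FXR was measured in living HEK293T cells, where interaction of the two fused partners restored an active fluorescent reporter. Signal gain after 8 h treatment was referenced to DMSO.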

[2] = target: Bile acid receptor (Homo sapiens) (UniProt Q96RI1); experiment: OT_FXR_FXRSRC1_1440: Odyssey Thera (OT) 24-hour HEK293T Protein-Complementation Assay for Farnesoid X receptor/SRC-1 Co-activator (AID 2283384; active means hit-call score of the fitted dose curve at least 0.9, where 1 is the maximum)
Method in brief: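 Cell-based binding reporter: interaction of FXR with SRC-1 brings reporter fragments together, giving a fluorescence signal read 24 h after dosing of HEK293T cells.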

[3] = target: Peroxisome proliferator-activated receptor gamma (Homo sapiens) (UniProt P37231); experiment: OT_PPARg_PPARgSRC1_0480: Odyssey Thera (OT) 8-hour Protein-Complementation Assay for Peroxisome Proliferator-activated Receptor Gamma / SRC-1 Co-activator (AID 2283387; active means hit-call score of the fitted dose curve at least 0.9, where 1 is the maximum;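 further: nuclear to cytoplasmic split Venus YFP fluorescence ratio reporting PPARg SRC-1 interaction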)
Method in brief: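 Read-out: 488 nm N/C fluorescence ratio from complemented Venus YFP fragments, ≥350 cells per image, gain-of-signal fitted against DMSO baseline. Fusions of PPARg/SRC-1 with IFP1/IFP2 expressed transiently in HEK293T; compounds applied 8 h.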

[4] = target: Peroxisome proliferator-activated receptor gamma (Homo sapiens) (UniProt P37231); experiment: OT_PPARg_PPARgSRC1_1440: Odyssey Thera (OT) 24-hour Protein-Complementation Assay for Peroxisome Proliferator-activated Receptor Gamma/ SRC-1 Co-activator (AID 2283388; active means hit-call score of the fitted dose curve at least 0.9, where 1 is the maximum;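 further: nuclear to cytoplasmic ratio of reconstituted Venus YFP fluorescence in fixed imaged cells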)
Method in brief: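 Readout: nuclear-to-cytoplasmic 488 nm fluorescence ratio, ≥350 cells per image, 8 images per well, after 24 h compound exposure of HEK293T expressing PPARg/SRC-1 split-YFP fusions. Activity fitted in positive direction against DMSO.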

[5] = read-out: Tumor necrosis factor receptor superfamily member 6 (Homo sapiens) (UniProt P25445); experiment: LTEA_HepaRG_FAS: Life Technologies and Expression Analysis (LTEA) Assay for Fas cell surface death receptor (FAS) using HepaRG (AID 2283447); conditions: mRNA level, 48 h; actives raise or lower the signal
Method in brief: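 FAS transcript level was measured by TaqMan qRT-PCR against three housekeeping genes after 48 h chemical exposure. Cells were HepaRG, 0.5% DMSO vehicle, with a top concentration of 100 uM and half-log dilutions over eight points, in duplicate.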

[6] = read-out: Fatty acid synthase (Homo sapiens) (UniProt P49327); experiment: LTEA_HepaRG_FASN: Life Technologies and Expression Analysis (LTEA) Assay for Fatty Acid Synthase (FASN) using HepaRG (AID 2283448); conditions: mRNA level, 48 h; actives raise or lower the signal
Method in brief: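 Transcript-level assay: HepaRG liver cells are treated for 48 h across an eight-point range topping at 100 uM, and FASN mRNA, normalized to three housekeeping genes, is compared with DMSO controls in both directions.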

[7] = read-out: Cyclin D2 (CCND2), CCND2 (gene 894); experiment: LTEA_HepaRG_CCND2: Life Technologies and Expression Analysis (LTEA) Assay for Cyclin D2 (CCND2) using HepaRG (AID 2283449); conditions: mRNA level, 48 h; actives raise or lower the signal
Method in brief: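 Read-out is CCND2 mRNA level measured by qRT-PCR in human HepaRG liver cells and normalised to three housekeeping genes. Chemicals were applied for 48 h at up to 100 uM, with gain or loss fitted relative to 0.5% DMSO.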

[8] = read-out: Cyclin Dependent Kinase Inhibitor 1A (CDKN1A), CDKN1A (gene 1026); experiment: LTEA_HepaRG_CDKN1A: Life Technologies and Expression Analysis (LTEA) Assay for Cyclin Dependent Kinase Inhibitor 1A (CDKN1A) using HepaRG (AID 2283450); conditions: mRNA level, 48 h; actives raise or lower the signal
Method in brief: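 HepaRG, 48 h dosing, 8-pt half-log series from 100 uM top, 0.5% DMSO vehicle, duplicates. Readout: TaqMan qRT-PCR of CDKN1A transcript, housekeeping-normalized (ACTB, GAPDH, POLR2A). Up/down curve fit relative to DMSO.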

[9] = read-out: Cyclin D1 (CCND1), CCND1 (gene 595); experiment: LTEA_HepaRG_CCND1: Life Technologies and Expression Analysis (LTEA) Assay for Cyclin D1 (CCND1) using HepaRG (AID 2283451); conditions: mRNA level, 48 h; actives raise or lower the signal
Method in brief: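 qRT-PCR (Fluidigm 96.96 array) read-out of transcript level, housekeeping-normalized (ACTB/GAPDH/POLR2A). HepaRG cells, 48 h chemical exposure, 8-point half-log series from 100 uM, 0.5% DMSO vehicle; gain or loss relative to DMSO baseline.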

[10] = read-out: catalase (CAT), CAT (gene 847); experiment: LTEA_HepaRG_CAT: Life Technologies and Expression Analysis (LTEA) Assay for catalase (CAT) using HepaRG (AID 2283452); conditions: mRNA level, 48 h; actives raise or lower the signal
Method in brief: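 Expression of CAT was quantified by TaqMan qRT-PCR with ACTB/GAPDH/POLR2A normalization after 48 h chemical exposure of HepaRG. Eight-point half-log series, top 100 uM, in 0.5% DMSO; gain or loss fitted against vehicle.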

[11] = read-out: flavin-containing dimethylaniline monooxygenases 3 (FMO3), FMO3 (gene 2328); experiment: LTEA_HepaRG_FMO3: Life Technologies and Expression Analysis (LTEA) Assay for flavin-containing dimethylaniline monooxygenases 3 (FMO3) using HepaRG (AID 2283453); conditions: mRNA level, 48 h; actives raise or lower the signal
Method in brief: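 HepaRG, 48 h exposure, 8-pt half-log series from 100 uM, 0.5% DMSO vehicle, duplicates; FMO3 transcript by Fluidigm TaqMan qRT-PCR, housekeeping-normalized; gain/loss fit vs DMSO.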

[12] = CEETOX_H295R_OHPREG: CeeTox H295R High-throughput Steroidogenesis Assay for OH-Pregnenolone (OHPREG) (AID 2283434); conditions: actives raise or lower the signal
Method in brief: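 Hormone levels in spent medium were measured by tandem mass spectrometry following liquid-liquid extraction. Cells (H295R) had been forskolin-stimulated (10 uM, 48 h) before a 48 h chemical exposure at 0.1% DMSO, with activity fitted in both directions against DMSO.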

[13] = CEETOX_H295R_OHPROG: CeeTox H295R High-throughput Steroidogenesis Assay for OH-Progesterone (OHPROG) (AID 2283435); conditions: actives raise or lower the signal;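 on AC50: human adrenal H295R cells primed 48 h with 10 µM forskolin; 17alpha-hydroxyprogesterone secreted into medium measured by HPLC-MS/MS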
Method in brief: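 Secreted 17alpha-hydroxyprogesterone is read by tandem MS from media of forskolin-primed H295R cells dosed with chemical for 48 h. Activity is fitted in both directions against DMSO baseline; cytotoxic concentrations are re-tested diluted.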

[14] = CEETOX_H295R_CORTIC: CeeTox H295R High-throughput Steroidogenesis Assay for Corticosterone (CORTIC) (AID 2283437); conditions: actives raise or lower the signal;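 further: corticosterone secreted into medium quantified by mass spectrometry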;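 on AC50: human H295R adrenal cells prestimulated with forskolin before chemical exposure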
Method in brief: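 Corticosterone secreted into medium is measured by reverse-phase HPLC with tandem MS following liquid-liquid extraction. Cells are forskolin-stimulated (10 uM, 48 h) before 48 h test exposure; activity fitted in both directions against DMSO.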

[15] = CEETOX_H295R_CORTISOL: CeeTox H295R High-throughput Steroidogenesis Assay for Cortisol (AID 2283438); conditions: actives raise or lower the signal;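 further: cortisol secreted into medium quantified by LC-MS/MS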
Method in brief: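 Human adrenocortical H295R cells (passage ≤10) received test chemicals for 48 h after forskolin priming. Secreted cortisol was measured by LC-MS/MS.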

[16] = CEETOX_H295R_DOC: CeeTox H295R High-throughput Steroidogenesis Assay for DOC (AID 2283439); conditions: actives raise or lower the signal
Method in brief: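 Secreted DOC was quantified from H295R media by HPLC-MS/MS after 48 h chemical exposure following 48 h forskolin (10 uM) prestimulation. Values were fitted in both directions relative to DMSO, the negative control and baseline.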

[17] = CEETOX_H295R_ESTRADIOL: CeeTox H295R High-throughput Steroidogenesis Assay for Estradiol (AID 2283440); conditions: actives raise or lower the signal;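 further: estradiol secreted into medium quantified by LC-MS/MS after dansyl derivatisation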
Method in brief: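 H295R, 48 h forskolin (10 uM) prestim → 48 h compound, 0.1% DMSO final. Estradiol in medium: MTBE extraction, dansyl chloride derivatization, LC-MS/MS. Fit bidirectional vs DMSO baseline; MTT viability in same wells.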

[18] = target: Retinoic acid receptor RXR-alpha (Homo sapiens) (UniProt P19793); experiment: OT_NURR1_NURR1RXRa_1440: Odyssey Thera (OT) 24-hour HEK293T Protein Complementation Assay for Nurr1/retinoid X receptor (RXR) (AID 2283386; active means hit-call score of the fitted dose curve at least 0.9, where 1 is the maximum)
Method in brief: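 Measured as fluorescence from a reconstituted split reporter, this 24 h HEK293T complementation assay scores compound-induced gain of Nurr1/RXRα association relative to DMSO.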

[19] = target: Retinoic acid receptor RXR-alpha (Homo sapiens) (UniProt P19793); experiment: OT_NURR1_NURR1RXRa_0480: Odyssey Thera (OT) 8-hour HEK293T Protein Complementation Assay for Nurr1/retinoid X receptor (RXR) (AID 2283385; active means hit-call score of the fitted dose curve at least 0.9, where 1 is the maximum)
Method in brief: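 Compounds are applied to HEK293T cells carrying Nurr1 and RXRα linked to reporter fragments. After 8 h, fluorescence intensity reports heterodimer formation, with DMSO as baseline.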

[20] = CEETOX_H295R_ANDR: CeeTox H295R High-throughput Steroidogenesis Assay for Androstenedione (ANDR) (AID 2283436); conditions: actives raise or lower the signal;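 further: human H295R adrenal cells exposed for 48 h with androstenedione measured in medium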
Method in brief: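 Read-out is androstenedione secreted into medium, measured by tandem mass spectrometry after liquid-liquid extraction. Cells were H295R, dosed for 48 h per modified OECD 456; activity fitted in both directions relative to DMSO.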

Measured: AC50

Chain of Retinoic acid receptor RXR-alpha (Homo sapiens) (P19793 whole entry, looked up, the tested form may be a part): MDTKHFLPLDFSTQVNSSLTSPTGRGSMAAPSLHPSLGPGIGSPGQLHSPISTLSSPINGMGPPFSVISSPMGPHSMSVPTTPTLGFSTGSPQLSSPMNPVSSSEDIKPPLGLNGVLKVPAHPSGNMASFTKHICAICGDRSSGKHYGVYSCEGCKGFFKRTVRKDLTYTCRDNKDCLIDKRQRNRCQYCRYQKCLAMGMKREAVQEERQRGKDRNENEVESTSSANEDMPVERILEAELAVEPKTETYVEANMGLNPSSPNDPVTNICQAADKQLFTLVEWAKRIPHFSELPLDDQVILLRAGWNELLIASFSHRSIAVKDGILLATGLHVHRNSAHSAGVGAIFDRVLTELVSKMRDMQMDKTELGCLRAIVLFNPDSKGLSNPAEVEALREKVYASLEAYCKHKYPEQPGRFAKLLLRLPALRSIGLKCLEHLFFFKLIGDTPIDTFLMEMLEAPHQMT
Chain of Bile acid receptor (Homo sapiens) (Q96RI1 whole entry, looked up, the tested form may be a part): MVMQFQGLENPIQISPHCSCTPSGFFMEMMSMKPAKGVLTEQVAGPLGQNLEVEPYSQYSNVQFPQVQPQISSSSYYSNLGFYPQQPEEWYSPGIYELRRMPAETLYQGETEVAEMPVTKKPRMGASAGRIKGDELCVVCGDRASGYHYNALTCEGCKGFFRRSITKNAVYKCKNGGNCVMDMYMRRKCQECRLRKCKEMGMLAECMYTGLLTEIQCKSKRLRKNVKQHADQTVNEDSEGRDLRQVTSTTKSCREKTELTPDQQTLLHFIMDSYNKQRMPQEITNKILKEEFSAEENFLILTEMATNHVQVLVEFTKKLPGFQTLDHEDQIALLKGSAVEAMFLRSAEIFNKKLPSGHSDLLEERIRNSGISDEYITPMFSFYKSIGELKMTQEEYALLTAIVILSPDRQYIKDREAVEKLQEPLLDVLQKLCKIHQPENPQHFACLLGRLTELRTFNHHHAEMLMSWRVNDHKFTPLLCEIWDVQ
Chain of Fatty acid synthase (Homo sapiens) (P49327 whole entry, looked up): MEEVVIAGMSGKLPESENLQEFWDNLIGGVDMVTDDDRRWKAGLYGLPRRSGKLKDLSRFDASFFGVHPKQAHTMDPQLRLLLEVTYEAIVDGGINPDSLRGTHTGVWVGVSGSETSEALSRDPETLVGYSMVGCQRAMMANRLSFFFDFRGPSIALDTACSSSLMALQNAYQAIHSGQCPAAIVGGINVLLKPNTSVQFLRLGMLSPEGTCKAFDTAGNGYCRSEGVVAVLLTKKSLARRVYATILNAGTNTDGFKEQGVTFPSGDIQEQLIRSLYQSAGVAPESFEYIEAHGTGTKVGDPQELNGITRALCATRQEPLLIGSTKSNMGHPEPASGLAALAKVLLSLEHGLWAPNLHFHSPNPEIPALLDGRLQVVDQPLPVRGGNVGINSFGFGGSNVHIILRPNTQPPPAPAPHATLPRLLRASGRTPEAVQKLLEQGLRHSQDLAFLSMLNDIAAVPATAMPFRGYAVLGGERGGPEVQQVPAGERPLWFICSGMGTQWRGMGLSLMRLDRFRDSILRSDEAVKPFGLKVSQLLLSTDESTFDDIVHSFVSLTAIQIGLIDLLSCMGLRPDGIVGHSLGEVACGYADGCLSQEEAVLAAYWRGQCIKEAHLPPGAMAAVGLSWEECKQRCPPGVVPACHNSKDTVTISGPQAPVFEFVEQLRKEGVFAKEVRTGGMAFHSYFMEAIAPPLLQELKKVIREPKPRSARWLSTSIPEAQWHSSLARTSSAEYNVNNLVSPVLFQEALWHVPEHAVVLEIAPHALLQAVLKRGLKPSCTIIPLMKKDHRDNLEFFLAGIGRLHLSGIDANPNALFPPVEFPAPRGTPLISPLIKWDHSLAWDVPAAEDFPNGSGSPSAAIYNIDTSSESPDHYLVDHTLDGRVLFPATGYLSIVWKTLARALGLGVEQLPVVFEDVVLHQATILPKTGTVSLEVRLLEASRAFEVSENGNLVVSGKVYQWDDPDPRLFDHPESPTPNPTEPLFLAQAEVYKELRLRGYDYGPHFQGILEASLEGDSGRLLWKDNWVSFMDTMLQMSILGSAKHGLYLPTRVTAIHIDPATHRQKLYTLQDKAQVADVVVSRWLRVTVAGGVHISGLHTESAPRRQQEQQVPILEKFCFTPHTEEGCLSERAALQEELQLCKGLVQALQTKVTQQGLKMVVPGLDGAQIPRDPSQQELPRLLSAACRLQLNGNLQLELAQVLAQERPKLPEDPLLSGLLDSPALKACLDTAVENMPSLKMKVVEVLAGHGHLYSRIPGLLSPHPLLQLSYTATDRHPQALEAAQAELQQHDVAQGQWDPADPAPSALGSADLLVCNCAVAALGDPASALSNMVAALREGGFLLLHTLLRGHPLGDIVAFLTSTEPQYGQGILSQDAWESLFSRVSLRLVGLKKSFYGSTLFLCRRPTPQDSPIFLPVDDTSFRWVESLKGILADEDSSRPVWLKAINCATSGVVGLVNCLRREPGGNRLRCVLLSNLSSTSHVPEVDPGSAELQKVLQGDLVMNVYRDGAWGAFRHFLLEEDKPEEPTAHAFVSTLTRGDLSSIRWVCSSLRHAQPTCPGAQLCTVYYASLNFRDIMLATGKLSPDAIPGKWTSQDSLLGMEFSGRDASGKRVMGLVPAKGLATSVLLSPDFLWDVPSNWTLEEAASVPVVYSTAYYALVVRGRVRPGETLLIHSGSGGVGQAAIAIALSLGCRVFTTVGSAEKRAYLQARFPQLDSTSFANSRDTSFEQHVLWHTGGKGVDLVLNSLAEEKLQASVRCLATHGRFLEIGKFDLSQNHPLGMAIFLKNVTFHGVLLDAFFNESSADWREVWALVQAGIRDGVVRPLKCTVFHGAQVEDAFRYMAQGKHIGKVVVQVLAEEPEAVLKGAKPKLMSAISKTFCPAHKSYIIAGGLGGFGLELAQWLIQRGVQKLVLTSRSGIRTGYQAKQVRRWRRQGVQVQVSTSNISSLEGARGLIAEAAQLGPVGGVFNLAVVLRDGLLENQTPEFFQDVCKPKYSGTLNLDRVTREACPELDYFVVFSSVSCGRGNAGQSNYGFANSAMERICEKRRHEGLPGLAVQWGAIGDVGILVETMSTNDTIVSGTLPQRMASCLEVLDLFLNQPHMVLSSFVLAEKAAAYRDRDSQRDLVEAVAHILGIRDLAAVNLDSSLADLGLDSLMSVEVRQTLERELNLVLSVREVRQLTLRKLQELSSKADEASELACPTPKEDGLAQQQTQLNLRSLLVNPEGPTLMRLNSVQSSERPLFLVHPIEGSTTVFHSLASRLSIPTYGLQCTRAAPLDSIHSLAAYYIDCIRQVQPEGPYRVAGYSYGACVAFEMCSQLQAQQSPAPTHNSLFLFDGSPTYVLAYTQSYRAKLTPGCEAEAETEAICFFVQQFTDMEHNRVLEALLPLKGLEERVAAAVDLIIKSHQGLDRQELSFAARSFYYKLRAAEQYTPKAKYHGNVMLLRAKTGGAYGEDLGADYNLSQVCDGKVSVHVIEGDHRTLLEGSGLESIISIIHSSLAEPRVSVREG
Chain of Peroxisome proliferator-activated receptor gamma (Homo sapiens) (P37231 whole entry, looked up, the tested form may be a part): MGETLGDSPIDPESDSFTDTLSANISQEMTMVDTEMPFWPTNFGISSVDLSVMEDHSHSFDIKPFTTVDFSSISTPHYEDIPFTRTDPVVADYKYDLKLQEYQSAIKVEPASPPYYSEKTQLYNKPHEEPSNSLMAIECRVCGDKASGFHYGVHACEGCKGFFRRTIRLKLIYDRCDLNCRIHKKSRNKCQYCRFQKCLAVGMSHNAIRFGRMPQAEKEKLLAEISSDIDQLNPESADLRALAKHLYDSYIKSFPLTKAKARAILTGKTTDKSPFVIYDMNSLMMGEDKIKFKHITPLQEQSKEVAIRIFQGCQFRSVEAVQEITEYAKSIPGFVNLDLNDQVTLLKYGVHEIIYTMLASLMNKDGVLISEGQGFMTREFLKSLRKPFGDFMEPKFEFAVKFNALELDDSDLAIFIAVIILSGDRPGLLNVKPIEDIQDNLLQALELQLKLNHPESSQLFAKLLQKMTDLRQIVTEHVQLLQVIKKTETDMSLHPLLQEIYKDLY

O=[N+]([O-])c1ccc(Cl)c(Cl)c1
inactive: [1] | [2] | [3] | [4] | [5] | [6] | [7] | [8] | [9] | [10] | [11]

O=S(=O)(c1ccc(O)cc1)c1ccc(O)cc1
inactive: [1] | [3] | [4] | [12] | [14]
active: [13] 0.82 µM | [15] 28.4 µM | [16] 3.31 µM | [17] 18.3 µM

CCCCN(CCCC)N=O
inactive: [1] | [18] | [3] | [4] | [5] | [6] | [7] | [8] | [9] | [10] | [11]

ClC1=C(Cl)C2(Cl)C3C(Cl)C(Cl)CC3C1(Cl)C2(Cl)Cl (stereo unspecified)
inactive: [1] | [3] | [4] | [5] | [6] | [7] | [8] | [9] | [10] | [11]

O=P(OCC(Br)CBr)(OCC(Br)CBr)OCC(Br)CBr (stereo unspecified)
active: [1] 11.4 µM | [2] 29 µM | [18] 73.9 µM
inactive: [3] | [4]

CCN(CC)c1ccccc1
not listed: [1] | [12] | [13] | [14] | [15] | [16] | [17] | [20]
inactive: all other assays above

CN(C)C(=O)Cl
inactive: [19] | [3] | [4] | [5] | [6] | [7] | [8] | [9] | [10] | [11]

O=S1(=O)OCC2C(CO1)C1(Cl)C(Cl)=C(Cl)C2(Cl)C1(Cl)Cl (stereo unspecified)
active: [1] 49.3 µM | [2] 50 µM | [12] 2.84 µM | [13] 10 µM | [15] 9.67 µM | [16] 7.77 µM
inactive: [3] | [4] | [14] | [17]

CO/N=C(/C(=O)OC)c1ccccc1COc1ccccc1C
inactive: [14] | [16]
active: [1] 13.4 µM | [2] 12.4 µM | [12] 13.1 µM | [13] 4.07 µM | [20] 21.2 µM | [15] 9.52 µM

CCCCc1ccc(O)cc1
active: [2] 67.9 µM | [14] 28.3 µM | [15] 28.4 µM
inactive: [1] | [19] | [18] | [3] | [4] | [12] | [13] | [16] | [17]

c1nc[nH]n1
active: [7] 0.0353 µM
inactive: [1] | [18] | [3] | [4] | [5] | [6] | [8] | [9] | [10] | [11]

O=NN1CCCC1
inactive: [1] | [2] | [3] | [4]

CC(Cc1ccc(OCC(=O)O)cc1)NCC(O)c1csc(C(F)(F)F)n1 (stereo unspecified)
inactive: [19] | [18] | [3] | [4] | [5] | [6] | [7] | [8] | [9] | [10] | [11]

CCCCC(CC)COP(=O)(Oc1ccccc1)Oc1ccccc1 (stereo unspecified)
active: [1] 2.85 µM | [18] 82.1 µM
inactive: [2] | [4]

CCOP(=S)(OCC)SCSCC
active: [1] 32.6 µM
inactive: [2] | [19] | [3] | [4] | [5] | [6] | [8] | [9] | [10] | [11]

Cc1ccc([N+](=O)[O-])cc1C
not listed: [12] | [13] | [14] | [15] | [16] | [17] | [19] | [20]
inactive: all other assays above

CC(C)(C)OOC(C)(C)C
inactive: [1] | [18] | [3] | [4] | [5] | [6] | [7] | [8] | [9] | [10] | [11]

O=C(CBr)OCc1ccccc1
inactive: [1] | [18] | [3] | [4]
